Measurements taken from PubChem BioAssay AID504834 (National Center for Advancing Translational Sciences (NCATS), 2011).
Out of some 320,000 compounds screened, about 22,000 (6.9%) were called active. Inconclusive results (about 27%) are left out. Calls come from the whole dose curve; as a rule, active = well fitted inhibition curve with a large enough effect; inconclusive = small, poorly fitted or top-dose-only effect, or another doubt; inactive = no such curve, though single readings can be large or run the other way. The entries come from a sample that favours actives as a whole.

Test: Primary qHTS for delayed death inhibitors of the malarial parasite plastid, 96 hour incubation
Conditions: P. falciparum luciferase reporter growth; series mostly up to 28.7 µM; activity change, negative = inhibition: at the top concentration
Summary of the method: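 Plates of compound plus infected erythrocytes (2% hematocrit, 0.05% parasitemia final) incubate 96 hours, 37 C, 5% CO2. Detection reagent added; reduced luminescence from the parasites' luciferase reporter flags inhibition.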
% is set by controls: 0 for no effect and ±100 for the full control effect; potency is the fitted concentration of half-maximal effect.

| SMILES | activity change, negative = inhibition | Potency |
| --- | --- | --- |
| Cc1cccc(NC(=O)c2nnn(-c3cccc(C(F)(F)F)c3)c2N)c1 |  | 5.86 µM (active) |
| COc1ccc(OC)c(S(=O)(=O)N2CCCC(C(=O)NCCc3ccccc3)C2)c1 (centres undefined) | -4.5% (inactive) |  |
| CC1CCCCN1CCCNc1ccc(C(CC(N)=O)NC(=O)c2ccccc2)cc1[N+](=O)[O-] (centres undefined) | -34.8% (inactive) |  |
| CC(C)[C@H](NC(=O)N1c2ccccc2NC(=O)[C@@H]1C(C)C)C(=O)N[C@H](C(=O)O)c1ccccc1 |  | 8.28 µM (active) |
| O=C(NCCc1ccccc1)C(=O)NCC1OCCN1S(=O)(=O)c1cccs1 (centres undefined) | 8.55% (inactive) |  |
| CC(NC(=O)c1ccccc1SCC(=O)N1CCCC1)c1ccccc1 (centres undefined) | 12.9% (inactive) |  |
| COc1ccc(NC(=O)c2cccc(Cl)c2)c[n+]1[O-] | 43.4% (inactive) |  |
| CCOc1cc(C)ccc1OCc1nnc(SCC(=O)Nc2cccc(C(=O)O)c2)n1-c1ccccc1 | 45% (inactive) |  |
| O=C(COC(=O)CCOc1ccccc1)Nc1cc(S(=O)(=O)N2CCCCC2)ccc1Cl | 12.7% (inactive) |  |
| O=C(O)c1cccc(S(=O)(=O)N2CC=C(c3ccccc3)CC2)c1 | -9.09% (inactive) |  |
| Cc1ccc(N2C(=O)CC(Nc3cccc4ccccc34)C2=O)cc1 (centres undefined) | 26.3% (inactive) |  |
| Cc1ccc(CNC(=O)c2cccc3c2C(=O)c2ccc(N4CCC(C)CC4)cc2S3(=O)=O)cc1 | 3.93% (inactive) |  |
| CCN(CC(=O)Nc1c(F)cccc1F)C(=O)C1CCC1 | 12.3% (inactive) |  |
| CNS(=O)(=O)c1cnccc1N1CCN(c2cccc(C)c2)CC1 |  | 10.4 µM (active) |
| Cc1cc(OCCCC(=O)NCCN2C(=O)S/C(=C\c3cccnc3)C2=O)ccc1Cl |  | 11.7 µM (active) |
| CC1CN(C(=S)Nc2ccc(S(N)(=O)=O)cc2)CC(C)O1 (centres undefined) | 3.43% (inactive) |  |
| CN(Cc1cnccn1)C(=O)c1cc(COc2cccc(C(F)(F)F)c2)on1 | -9.17% (inactive) |  |
| Cc1ccccc1N1CC(C(=O)Nc2ccc(S(=O)(=O)N3CCCC3)cc2)CC1=O (centres undefined) | 9.93% (inactive) |  |
| CCOc1ccc2[nH]c3nc(SCC(=O)NC4CCCC4)nnc3c2c1 | 58.3% (inactive) |  |
| Cc1cccc(C(=O)N2CCCC(Nc3ccc(C(C)C)cc3)C2)n1 (centres undefined) | 25.2% (inactive) |  |
| CCOc1ccccc1NS(=O)(=O)c1cc2c3c(c1)C(C)C(=O)N3CCC2 (centres undefined) | 35.1% (inactive) |  |

| SMILES | activity change, negative = inhibition | Potency |
| --- | --- | --- |
| COc1ccccc1-c1cnn2c(N3CCOCC3)cc(C)nc12 | 136% (inactive) |  |
| COc1cccc(N2C(=O)CN(Cc3ccccc3)C2=S)c1 |  | 1.31 µM (active) |
| Nc1cccc(-c2cc(-c3ccccc3)nc(-c3cccc(N)c3)n2)c1 |  | 10.4 µM (active) |
| CCOC(=O)CSc1ncc(-c2cccc(Cl)c2)cn1 | 51.5% (inactive) |  |
| COC(=O)c1cccc(N2C(=O)C3C4C=CC(CC4)C3C2=O)c1 (centres undefined) | 16.2% (inactive) |  |
| CC(OC(=O)CCCOc1ccccc1)C(=O)Nc1ccc(Cl)cn1 (centres undefined) | 0.813% (inactive) |  |
| O=CN1CCN(C(=O)c2ccc3c(c2)OCO3)CC1 | -14% (inactive) |  |
| CN(C)S(=O)(=O)c1ccc(C(=O)NCCN=C2NS(=O)(=O)c3ccccc32)cc1 | 34.3% (inactive) |  |
| Cn1c2c(c(=O)n(C)c1=O)C1c3ccccc3OCC1C(C)(C)O2 (centres undefined) |  | 1.65 µM (active) |
| Cc1nc2ccccc2nc1N/N=C/c1ccc(O)cc1O |  | 2.94 µM (active) |
| CCCCN(C)CCC(=O)Nc1ccc(Cl)cc1 | 54.5% (inactive) |  |
| COc1ccc(N(CC(=O)Nc2ccc(F)c(F)c2)S(=O)(=O)c2c(C)[nH]c(=O)[nH]c2=O)cc1 | 15.3% (inactive) |  |
| CCc1ccccc1NC(=O)Cc1cn(C)c2ccccc12 |  | 13.1 µM (active) |
| CCCC(C)c1nnc(NC(=O)C2CC(=O)N(c3ccc(OCC)cc3)C2)s1 (centres undefined) | 30.3% (inactive) |  |
| CCOc1ccc(C2C(C#N)=C(N)N(N(C)C)C3=C2C(=O)CCC3)cc1 (centres undefined) | 59% (inactive) |  |
| O=C(CNS(=O)(=O)c1ccc2ccccc2c1)Nc1ccc(F)c(F)c1F | 12.1% (inactive) |  |
| O=C(CCC1CCN(C(=O)c2cccc(Cl)c2F)CC1)Nc1ccccc1 | -20.8% (inactive) |  |
| COc1cccc(C2=CC(=O)C[C@H](c3ccc(F)cc3)C2)c1OC | 1.99% (inactive) |  |
| COc1ccc(CN2CCN(Cc3ccc(OC)c(OC)c3OC)CC2)cc1 | -5.74% (inactive) |  |
| CC(NCC(=O)Nc1cc(Cl)cc(Cl)c1)c1ccccc1 (centres undefined) | -15.4% (inactive) |  |
| CCc1noc(C)c1C(=O)Oc1ccc(N(C)S(=O)(=O)c2ccc(C)c(C)c2)cc1 | 2.36% (inactive) |  |

| SMILES | activity change, negative = inhibition | Potency |
| --- | --- | --- |
| Cc1ccc(-n2ncc3c2ncn2nc(-c4ccco4)nc32)c(C)c1 | 44.3% (inactive) |  |
| CC1CCCN(C(=O)CN2C(=O)c3ccccc3S2(=O)=O)C1 (centres undefined) | 309% (inactive) |  |
| CCCCNC(=O)N(O)C1N(/N=C/c2ccc(N(C)C)cc2)C(=S)SC1(C)C (centres undefined) | -22.9% (inactive) |  |
| CCN(CC(=O)NCC(=O)Nc1cccc(C)c1C)Cc1ccccc1 | -12.1% (inactive) |  |
| Cc1ccc2nc(/C(C#N)=C\c3ccc(OC(=O)c4cccs4)cc3)[nH]c2c1 |  | 9.28 µM (active) |
| Cc1ccccc1NC(=O)NCC1CCN(Cc2cccc(Cl)c2)CC1 | 27.4% (inactive) |  |
| Cc1ccc(OCC(=O)NCCCNC(=O)c2ccco2)cc1C | 0.751% (inactive) |  |
| O=C(c1cccc(-n2cccc2)c1)N1CCN(S(=O)(=O)c2ccc(F)cc2)CC1 | -1.15% (inactive) |  |
| COc1cc2c(cc1O)[C@H](Cc1ccc(Oc3cc(C[C@@H]4NCCc5cc(OC)c(O)cc54)ccc3O)cc1)NCC2 |  | 0.415 µM (active) |
| CCOc1ccc(NC(=O)CN(C)C(=O)CSc2ccccc2)cc1OCC | 17.1% (inactive) |  |
| COc1cccc2sc(NNC(=O)c3nc4ccccc4s3)nc12 |  | 9.28 µM (active) |
| COc1ccccc1N1CCC(N2CCN(CC(C)(C)C)C(CCO)C2)CC1 (centres undefined) |  | 0.465 µM (active) |
| O=C1N[C@@H](Cc2ccccc2)C(=O)N2[C@H]1C[C@]1(Br)c3ccccc3N(S(=O)(=O)c3ccccc3)[C@H]21 | -39.5% (inactive) |  |
| NC(=O)NC(CC(=O)NNC(=O)c1ccccn1)c1ccc(Cl)cc1 (centres undefined) | -1.93% (inactive) |  |
| Cc1nc2ccccc2n1CC(=O)N/N=C/c1cccnc1 | 16.2% (inactive) |  |
| CCOc1ccc(NC(=S)NC(=O)/C=C/c2ccc(OC)cc2)c([N+](=O)[O-])c1 | 12.4% (inactive) |  |
| CN(CC(=O)Nc1c(Cl)cccc1Cl)C(=O)CNC(=O)C1CCCCC1 | -12.9% (inactive) |  |
| Cc1cccc(CCNC(=O)Cn2ncc3c([nH]c4ccc(C)cc43)c2=O)c1 | 10.2% (inactive) |  |
| COc1ccc(CCNC(=O)CN2C(=O)COc3ccc(S(=O)(=O)N4CCCC4)cc32)cc1OC | 24% (inactive) |  |
| CCOC(=O)C1CCN(C(=O)Nc2cccc(OC)c2)CC1 | 8.91% (inactive) |  |
| COc1ccc(-c2nc3n(c(=O)c2C#N)CCS3)c(OC)c1 | 37.4% (inactive) |  |

| SMILES | activity change, negative = inhibition | Potency |
| --- | --- | --- |
| COc1cccc(-c2cc(C(=O)N3CCN(c4ccccc4OC)CC3)no2)c1 | 218% (inactive) |  |
| Cc1cc(=O)oc2c1ccc1ccccc12 | 5.33% (inactive) |  |
| O=C1/C(=C/c2ccc(F)cc2)SC(=S)N1CCCC(=O)N1CCCCC1CCO (centres undefined) |  | 6.57 µM (active) |
| COC(=O)CSc1nnc(NC(=O)CCc2ccccc2)s1 | 12.1% (inactive) |  |
| COc1ccc(C(=O)Nc2cc(C)c(NC(=O)c3ccccc3OC)cn2)cc1 | -9.94% (inactive) |  |
| CC1CCCCN1C(=S)NCc1ccccc1 (centres undefined) | 15.1% (inactive) |  |
| Cc1[nH]c2ccccc2c1C(=O)CN1CCCC(C)C1 (centres undefined) | -14.5% (inactive) |  |
| CCOC(=O)CSc1nnc(-c2ccco2)n1C | -14.9% (inactive) |  |
| CCCCNC(=O)C1(O)c2ccccc2NC(=O)N1c1ccc(Cl)cc1 (centres undefined) | 11.4% (inactive) |  |
| Nc1ccc2nn(-c3ccc(Cl)cc3)nc2c1 | 155% (inactive) |  |
| COc1ccc(CCNC(=O)C2CCCN(S(=O)(=O)c3ccc(OC)cc3)C2)cc1 (centres undefined) | 17.3% (inactive) |  |
| CC(=O)Nc1cccc(NC(=O)c2ccc3c(c2)CCN3S(C)(=O)=O)c1 | -3.65% (inactive) |  |
| O=C(O)CCCCCCCCc1cn(CN2C(=O)c3ccccc3C2=O)nn1 | 91.8% (inactive) |  |
| COc1cc(NS(=O)(=O)c2ccc(NC(=S)NC(=O)c3ccccc3)cc2)nc(OC)n1 | -7.09% (inactive) |  |
| Clc1nc(NC2CCCC2)nc(N2CCOCC2)n1 |  | 11.7 µM (active) |
| c1ccc2c(c1)C(=NC1CCCCC1)NC2=NC1CCCCC1 |  | 2.94 µM (active) |
| CC(=O)Nc1ccc(NC(=S)NC(=O)/C=C/c2ccccc2)cc1 | 8.73% (inactive) |  |
| Cc1c(Cl)c([N+](=O)[O-])nn1CCCC(=O)Nc1cc(Cl)ccc1Cl | -31.1% (inactive) |  |
| COc1cccc(-c2cccc(NC(=O)C3CCN(C4CCC4)CC3)c2)c1 | 30.6% (inactive) |  |
| Cc1cccc(NS(=O)(=O)c2cc(Cl)ccc2Cl)n1 |  | 2.94 µM (active) |
| COCCNc1nc(N)c([N+](=O)[O-])c(NCCO)n1 | 31.3% (inactive) |  |
